Read-outs that look alike come from different tables or passages of the source.
How the values were obtained:
CDC2L2 = conditions: concentration: 1 μM, replicates: in singlicate; n = 1
CDC2L5 = tested on: T1, CDC2L5; conditions: n = 1
T1 construct: gene CDK13

CDK11 = tested on: T2, CDK11; conditions: concentration: 1 μM, replicates: in singlicate; n = 1
T2 construct: gene CDK19

CDK2 = conditions: concentration: 1 μM, replicates: in singlicate; n = 1
CDK3 = conditions: concentration: 1 μM, replicates: in singlicate; n = 1
CDK4-cyclinD1 = conditions: n = 1
CDK4-cyclinD3 = conditions: n = 1
CDK4 = conditions: n = 1
CDK5 = conditions: concentration: 1 μM, replicates: in singlicate; n = 1
CDK7 = conditions: concentration: 1 μM, replicates: in singlicate; n = 1
CDK8 = conditions: concentration: 1 μM, replicates: in singlicate; n = 1
CDK9 = conditions: concentration: 1 μM, replicates: in singlicate; n = 1
CDKL1 = conditions: concentration: 1 μM, replicates: in singlicate; n = 1
CDKL2 = conditions: concentration: 1 μM, replicates: in singlicate; n = 1
CDKL3 = conditions: concentration: 1 μM, replicates: in singlicate; n = 1
CDKL5 = conditions: concentration: 1 μM, replicates: in singlicate; n = 1
CHEK1 = conditions: concentration: 1 μM, replicates: in singlicate; n = 1
CHEK2 = conditions: concentration: 1 μM, replicates: in singlicate; n = 1
CIT = conditions: concentration: 1 μM, replicates: in singlicate; n = 1
CLK1 = conditions: concentration: 1 μM, replicates: in singlicate; n = 1
[1] = concentration: 1 μM, replicates: in singlicate
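Also: KINOMEscan kinase panel screen.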

## c1ccc(Oc2ccc(Nc3ccnc4cc(-c5ccc(CN6CCCCC6)o5)ccc34)cc2)nc1 [GW567143]
CDC2L2
  %Inh: 9%
CDC2L5; [1]
  %Inh: 0%
CDK11
  %Inh: 0%
CDK2
  %Inh: 0%
CDK3
  %Inh: 7%
CDK4-cyclinD1; [1]
  %Inh: 0%
CDK4-cyclinD3; [1]
  %Inh: 0%
CDK4; [1]
  %Inh: 18%
CDK5
  %Inh: 0%
CDK7
  %Inh: 45%
CDK8
  %Inh: 14%
CDK9
  %Inh: 0%
CDKL1
  %Inh: 0%
CDKL2
  %Inh: 12%
CDKL3
  %Inh: 0%
CDKL5
  %Inh: 19%
CHEK1
  %Inh: 0%
CHEK2
  %Inh: 74%
CIT
  %Inh: 6%
CLK1
  %Inh: 1%

## CNc1nccc(-c2ccc3c(N)n[nH]c3c2)n1 [GSK2206003]
CDC2L2
  %Inh: 17%
CDC2L5; [1]
  %Inh: 0%
CDK11
  %Inh: 0%
CDK2
  %Inh: 23%
CDK3
  %Inh: 19%
CDK4-cyclinD1; [1]
  %Inh: 7%
CDK4-cyclinD3; [1]
  %Inh: 0%
CDK4; [1]
  %Inh: 31%
CDK5
  %Inh: 0%
CDK7
  %Inh: 23%
CDK8
  %Inh: 32%
CDK9
  %Inh: 11%
CDKL1
  %Inh: 18%
CDKL2
  %Inh: 17%
CDKL3
  %Inh: 0%
CDKL5
  %Inh: 0%
CHEK1
  %Inh: 0%
CHEK2
  %Inh: 51%
CIT
  %Inh: 86%
CLK1
  %Inh: 97.1%

## Cn1cc(-c2cnc(N)c3c(-c4ccc5c(c4)CCN5C(=O)Cc4ccccc4)csc23)cn1 [GSK2593074]
CDC2L2
  %Inh: 1%
CDC2L5; 1 µM
  %Inh: 0%
CDK11
  %Inh: 18%
CDK2
  %Inh: 0%
CDK3
  %Inh: 1%
CDK4-cyclinD1; 1 µM
  %Inh: 0%
CDK4-cyclinD3; 1 µM
  %Inh: 0%
CDK4; 1 µM
  %Inh: 0%
CDK5
  %Inh: 2%
CDK7
  %Inh: 19%
CDK8
  %Inh: 19%
CDK9
  %Inh: 0%
CDKL1
  %Inh: 9%
CDKL2
  %Inh: 0%
CDKL3
  %Inh: 4%
CDKL5
  %Inh: 0%
CHEK1
  %Inh: 9%
CHEK2
  %Inh: 0%
CIT
  %Inh: 0%
CLK1
  %Inh: 15%

## Cc1ccc(NC(=O)c2cccc(N3CCCCC3)c2)cc1-c1ccc(C(=O)NCC2CC2)cc1 [GSK1917008]
CDC2L2
  %Inh: 8%
CDC2L5; [1]
  %Inh: 0%
CDK11
  %Inh: 8%
CDK2
  %Inh: 2%
CDK3
  %Inh: 8%
CDK4-cyclinD1; [1]
  %Inh: 0%
CDK4-cyclinD3; [1]
  %Inh: 1%
CDK4; [1]
  %Inh: 0%
CDK5
  %Inh: 2%
CDK7
  %Inh: 0%
CDK8
  %Inh: 10%
CDK9
  %Inh: 0%
CDKL1
  %Inh: 7%
CDKL2
  %Inh: 16%
CDKL3
  %Inh: 0%
CDKL5
  %Inh: 7%
CHEK1
  %Inh: 100%
CHEK2
  %Inh: 0%
CIT
  %Inh: 86%
CLK1
  %Inh: 22%

## Cc1ccc(O)cc1Nc1ccnc2ccc(C(C)(C)C)cc12 [GW856805]
CDC2L2
  %Inh: 15%
CDC2L5; [1]
  %Inh: 36%
CDK11
  %Inh: 21%
CDK2
  %Inh: 7%
CDK3
  %Inh: 0%
CDK4-cyclinD1; [1]
  %Inh: 12%
CDK4-cyclinD3; [1]
  %Inh: 24%
CDK4; [1]
  %Inh: 25%
CDK5
  %Inh: 0%
CDK7
  %Inh: 42%
CDK8
  %Inh: 0%
CDK9
  %Inh: 12%
CDKL1
  %Inh: 24%
CDKL2
  %Inh: 0%
CDKL3
  %Inh: 17%
CDKL5
  %Inh: 10%
CHEK1
  %Inh: 9%
CHEK2
  %Inh: 3%
CIT
  %Inh: 25%
CLK1
  %Inh: 0%

## Cc1cc(-c2c(-c3ccc(F)cc3)ncn2CCCN2CCOCC2)nc(N)n1 [SB-222517]
CDC2L2
  %Inh: 8%
CDC2L5; [1]
  %Inh: 0%
CDK11
  %Inh: 22%
CDK2
  %Inh: 0%
CDK3
  %Inh: 18%
CDK4-cyclinD1; [1]
  %Inh: 0%
CDK4-cyclinD3; [1]
  %Inh: 0%
CDK4; [1]
  %Inh: 24%
CDK5
  %Inh: 14%
CDK7
  %Inh: 11%
CDK8
  %Inh: 0%
CDK9
  %Inh: 0%
CDKL1
  %Inh: 30%
CDKL2
  %Inh: 0%
CDKL3
  %Inh: 35%
CDKL5
  %Inh: 7%
CHEK1
  %Inh: 0%
CHEK2
  %Inh: 0%
CIT
  %Inh: 2%
CLK1
  %Inh: 0%

## N#Cc1cnc2cc(-c3cnc(CNCCN4CCOCC4)s3)ccc2c1Nc1ccc(Oc2ccccc2)cc1 [GW664114]
CDC2L2
  %Inh: 6%
CDC2L5; [1]
  %Inh: 0%
CDK11
  %Inh: 0%
CDK2
  %Inh: 0%
CDK3
  %Inh: 7%
CDK4-cyclinD1; [1]
  %Inh: 0%
CDK4-cyclinD3; [1]
  %Inh: 4%
CDK4; [1]
  %Inh: 10%
CDK5
  %Inh: 0%
CDK7
  %Inh: 15%
CDK8
  %Inh: 10%
CDK9
  %Inh: 0%
CDKL1
  %Inh: 0%
CDKL2
  %Inh: 61%
CDKL3
  %Inh: 0%
CDKL5
  %Inh: 29%
CHEK1
  %Inh: 0%
CHEK2
  %Inh: 82%
CIT
  %Inh: 22%
CLK1
  %Inh: 40%

## O=C(Nc1c(F)cccc1F)c1cc(C(=O)c2ccccc2F)c[nH]1 [GSK1326180]
CDC2L2
  %Inh: 0%
CDC2L5; [1]
  %Inh: 0%
CDK11
  %Inh: 6%
CDK2
  %Inh: 0%
CDK3
  %Inh: 16%
CDK4-cyclinD1; [1]
  %Inh: 33%
CDK4-cyclinD3; [1]
  %Inh: 0%
CDK4; [1]
  %Inh: 14%
CDK5
  %Inh: 0%
CDK7
  %Inh: 0%
CDK8
  %Inh: 14%
CDK9
  %Inh: 0%
CDKL1
  %Inh: 0%
CDKL2
  %Inh: 7%
CDKL3
  %Inh: 0%
CDKL5
  %Inh: 0%
CHEK1
  %Inh: 0%
CHEK2
  %Inh: 11%
CIT
  %Inh: 5%
CLK1
  %Inh: 22%

## Cn1cc(-c2ccc3c(c2)CCN3C(=O)Cc2cc(F)cc(F)c2F)c2c(N)ncnc21 [GSK2634140]
CDC2L2
  %Inh: 19%
CDC2L5; [1]
  %Inh: 0%
CDK11
  %Inh: 86%
CDK2
  %Inh: 8%
CDK3
  %Inh: 45%
CDK4-cyclinD1; [1]
  %Inh: 0%
CDK4-cyclinD3; [1]
  %Inh: 0%
CDK4; [1]
  %Inh: 26%
CDK5
  %Inh: 0%
CDK7
  %Inh: 0%
CDK8
  %Inh: 88%
CDK9
  %Inh: 3%
CDKL1
  %Inh: 8%
CDKL2
  %Inh: 29%
CDKL3
  %Inh: 0%
CDKL5
  %Inh: 3%
CHEK1
  %Inh: 9%
CHEK2
  %Inh: 0%
CIT
  %Inh: 36%
CLK1
  %Inh: 16%

## Cl.Cl.NCC(NC(=O)c1cc(-c2cccnc2)c(-c2ccnc3[nH]ccc23)s1)c1ccccc1 (centres unmarked) [GSK1323434]
CDC2L2
  %Inh: 9%
CDC2L5; [1]
  %Inh: 0%
CDK11
  %Inh: 8%
CDK2
  %Inh: 3%
CDK3
  %Inh: 26%
CDK4-cyclinD1; [1]
  %Inh: 39%
CDK4-cyclinD3; [1]
  %Inh: 0%
CDK4; [1]
  %Inh: 79%
CDK5
  %Inh: 0%
CDK7
  %Inh: 50%
CDK8
  %Inh: 43%
CDK9
  %Inh: 1%
CDKL1
  %Inh: 66%
CDKL2
  %Inh: 23%
CDKL3
  %Inh: 0%
CDKL5
  %Inh: 0%
CHEK1
  %Inh: 0%
CHEK2
  %Inh: 55%
CIT
  %Inh: 100%
CLK1
  %Inh: 71%
